High-throughput results deposited in PubChem BioAssay by National Center for Advancing Translational Sciences (NCATS).
An excerpt weighted towards active compounds, which were near 10% of everything screened.
Six1-Eya2 blk = Six1/Eya2 interaction inhibition | AlphaScreen GST-Six1/His-Eya2 binding, biochemical; stronger effect = lower value | activity change, % (concentration not given with the values) | hit rate 0.56% among 360,000 | AID 651725; in the data active = activity change below about -65%; inconclusive = mostly about -30% to -63%; also: % is scaled to controls: 0 for no effect and ±100 for the full control effect
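GST-Six1 + His-Eya2 (5X stock: 250/500 nM); Tris pH 8.0, 300 mM NaCl, 0.05% BSA, 0.02% Tween 20; GSH donor/Ni acceptor beads; 1 h 37 °C dark; AlphaScreen readout.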
HP1b binding inh = blocks HP1-beta chromodomain binding to methylated histone tails | AID 540317 | hit rate 0.56% among 390,000 | AlphaScreen HP1-beta / biotin-H3K9me3 peptide binding | Potency, µM (series often up to 114 µM), for inactives: at the highest dose activity change, negative = inhibition, hits mostly inhibitors | P83916; also: potency is read from the fitted curve at half-maximal effect; nearly all actives have a fitted effect of over 70% in size
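AlphaScreen: HP1-beta (50 nM) preformed 30 min with biotin-H3(1-18)K9me3 peptide (50 nM) in PBS pH 7.4, 0.01% Tween-20. Compound added for 30 min at RT, then streptavidin donor/nickel chelate acceptor beads (10 ug/mL) for 30 min.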
CtBP-E1A inh = CtBP/E1A binding inhibition. AlphaScreen GST-E1A/His-CtBP binding, 1536-well; stronger effect = lower value. activity change, % (no concentration beside the values). hit rate 0.49% among 340,000; in the data active = activity change below about -65%; inconclusive = mostly about -30% to -63%; also: % is scaled to controls: 0 for no effect and ±100 for the full control effect
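AlphaScreen with 125 nM GST-E1A and 125 nM His-CtBP (5X stocks) in Tris pH 8.0, 300 mM NaCl, BSA, Tween 20, TCEP. Compounds preincubated 2 h at 37 deg C, then glutathione donor/nickel acceptor beads added for 1 h at 37 deg C in dark.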
JMJD2A Tudor inh = blocks the human JMJD2A Tudor domain. O75164. AlphaScreen JMJD2A-Tudor / H3K4me3 peptide binding. Potency, µM (doses to about 114 µM), without a hit: at the highest dose activity change, negative = inhibition, hits mostly inhibitors. hit rate 4.4% among 390,000. AID 504339; also: potency is read from the fitted curve at half-maximal effect; % is scaled to controls: 0 for no effect and ±100 for the full control effect; nearly all actives have a fitted effect of over 50% in size
G9a inh = G9a (human) methyltransferase inhibition | hit rate 8.8% among 350,000 | Q96KQ7 | AID 504332 | G9a H3K9 monomethylation, AlphaScreen, 2 h | Potency, µM (top dose mostly 102 µM), for inactives: at the top dose activity, negative = inhibition, usual class: inhibitors; also: potency is read from the fitted curve at half-maximal effect; % is scaled to controls: 0 for no effect and ±100 for the full control effect; nearly all actives have a fitted effect of over 75% in size
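Readings reflect AlphaScreen signal from monomethyl-H3K9 antibody detection. HMT at 20 nM; substrate b-H3K9 500 nM; cofactor SAM 20 uM; 2 h RT reaction; compounds tested as titrations in qHTS with 15 min preincubation.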
BAZ2B inh = BAZ2B (human) inhibition; Q9UIF8; AlphaScreen BAZ2B-H3K14Ac peptide displacement; Potency, µM (top dose mostly 114 µM), for the others: at the top dose activity change, negative = inhibition, most hits filed as inhibitors; hit rate 4.4% among 360,000; also: potency is read from the fitted curve at half-maximal effect; % is scaled to controls: 0 for no effect and ±100 for the full control effect; nearly all actives have a fitted effect of over 60% in size
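AlphaScreen displacement of biotin-H3(5-23)K14Ac peptide (50 nM final) from BAZ2B (50 nM final) in PBS pH 7.4, 0.01% Tween-20; complex preformed 30 min RT, then compounds (top 110 uM) 30 min RT, beads 20 min dark.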
* marks the source's active call; other numbers are inactive results; ? = inconclusive; . = no result shown; ! = not confirmed by another sample; [ ] = remark or other dose. Unless noted, calls follow the shape of the dose curve; as a rule, active = well fitted inhibition curve with a large enough effect; inconclusive = small, poorly fitted or top-dose-only effect; inactive = no such curve, though single readings can be large or run the other way.

SMILES | Six1-Eya2 blk | HP1b binding inh | CtBP-E1A inh | JMJD2A Tudor inh | G9a inh | BAZ2B inh
O=c1c(O)c(-c2ccc(O)cc2O)oc2cc(O)cc(O)c12 | . | . | . | . | 39.8µM*! | 50.1µM*
COc1ccc(OCC(=O)c2c(O)c3ccccc3oc2=O)cc1 | 2.2 | 17.8µM* | 10.4 | 20µM* | 3.16µM* | ?
Cc1c(NC(=O)C(C)OC(=O)/C=C/c2ccco2)c(=O)n(-c2ccccc2)n1C (stereo unspecified) | -13.5 | 44.7µM* | 1.9 | 20µM* | ? | 50.1µM*
O=C(Cc1cccc(NC(=O)C2CCCN(C(=O)C3CCC3)C2)c1)Nc1cccc(C(=O)N2CCOCC2)c1 (stereo unspecified) | -7.4 | 55.5% | 3.6 | -2.2% | . | .
CC(=O)Nc1nc(C(=O)O)cs1 | -1.1 | ? | -16.6 | 3.98µM* | 22.4µM* | 31.6µM*
CN(C)CCCN(C(=O)/C=C/c1cccs1)c1nc2ccc(F)cc2s1 | 0.5 | 47.2% | 2.5 | 37.6% | ? | .
C[C@@H]1ON(C)[C@H]2C[C@H]3c4[nH]c5ccc(-c6ccc7c(c6)OCO7)cc5c4CCN3C[C@@H]12 | ? | . | -29.5 | . | . | .
Cc1ccc(C2C(C#N)=C(N)Oc3n[nH]c(-c4ccccc4)c32)o1 (stereo unspecified) | -18.8 | ? | -20.5 | 15.8µM* | 22.4µM* | ?
O=[N+]([O-])c1ccc(CSc2ccc(S(=O)(=O)N3CCCC3)cn2)cc1 | -13.8 | 18.5% | -5.9 | -18.6% | 2.8%[2.33 µM] | -5.6%
C=CCn1c(SCC(=O)c2ccc(O)c(O)c2)nnc1-c1cccc(C)c1 | -8.8 | -7.6% | -2.3 | ? | ? | 50.1µM*
COc1ccccc1C(=O)NCC(=O)N/N=C(\C)Cc1ccccc1 | 2.9 | 22.6% | -1.8 | -23.3% | -9.8% | -21.2%
c1ccc(CN2CCN(c3nc4ccccc4n4cnnc34)CC2)cc1 | -11.1 | 13.1% | -8.2 | -28.3% | 50.1µM* | -10.4%
c1ccc2c(c1)nc(N1CCOCC1)c1nncn12 | -13.4 | 26.5% | -0.7 | 2.9% | -9.8% | 9.4%
CN(C)c1ccc(-c2nc(-n3ccnc3)c3ccccc3n2)cc1 | . | . | . | . | 5.4%[0.501 µM] | .
CC(=O)C1=C(C)OC(N)=C(C#N)C1c1cc([N+](=O)[O-])ccc1Cl (stereo unspecified) | 18.3 | 34.7% | 15.7 | -19.3% | . | -9.8%
COc1cccc(C(Nc2ccccn2)c2oc(CO)cc(=O)c2O)c1 (stereo unspecified) | -2.1 | ? | . | 44.7µM* | 1.26µM* | 79.4µM*
O=C(O)c1ccc(-c2cccc(Cl)c2)o1 | -0.6 | 10.2% | -3.9 | -24.5% | . | .
C/C(=N\O)C(=O)C(CN1CCCCC1)CN1CCCCC1 | -5.4 | ? | -21.6 | -30.2% | 0.891µM* | 7.5%
COC(=O)[C@]12CCCCC=C1N(Cc1ccco1)C(=O)[C@H](CC(=O)N1CCCCC1)C2 | -2.0 | . | 5.1 | . | . | .
COc1cc(/C=C/C(=O)OCC(=O)Nc2ccc(NC(C)=O)cc2)cc(S(=O)(=O)N2CCc3ccccc32)c1OC | -10.0 | 23.7% | -7.7 | -30.1% | -49.7% | .
O=C(Nc1ccc(N2CCN(c3ccc(F)cc3)CC2)c(C(=O)O)c1)c1cccs1 | . | 47.5% | . | -14.3% | 5.5%[59 µM] | 5.3%
CCOc1ccc(OCCNC(=O)c2cc(C3CC3)nc3c2cnn3C(C)C)cc1 | 1.4 | 11.2% | 6.1 | -20.7% | -6.1% | 9.0%
C#CCOCCOCCOCCNc1nc(N2CCN(C(=O)[C@H](C)n3cc(CCCN=C(N)N)nn3)CC2)nc(N2CCN(C(=O)[C@H](Cc3ccc(O)cc3)n3cc(CCO)nn3)CC2)n1 | . | . | . | . | 31.6µM* | ?
Cc1oc(-c2ccc(C(=O)NCc3ccccc3)cc2)nc1CN1CCc2ccccc21 | . | -3.4% | . | ? | -3.2%[12.7 µM] | ?
COc1ccc(N2C(=O)N[C@@H](Cc3ccccc3)C2=O)cc1OC | -2.3 | 24.2% | . | -17.7% | 21.6% | 5.2%
Cc1ccc(OCc2nc(C#N)c(NCCCn3ccnc3)o2)cc1 | -9.7 | -19.7% | -15.1 | 7.6%[11.4 µM] | ? | 50.1µM*
CCN(CC)c1ccc(C2CC(=O)Nc3cc(OC)c(OC)cc32)cc1 (stereo unspecified) | ? | -48.3% | -2.1 | 50.1µM* | ? | 44.7µM*
